Assay [1] in a line: antimalarial activity against Dd2 strain (AID 2302;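 active = growth inhibition above 50% at the single 2 µM test dose, taken to imply half-maximal potency below 2 µM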;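 also: 0% = DMSO untreated growth and 100% = chloroquine plus artemisinin killed control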). The note with it: P. falciparum Dd2 in RBCs, LDH growth readout, 72 h; at 2 µM; stronger effect = higher value.
Assay [2] in a line: HepG2 cytotoxicity, primary screen, cytotoxicity control for P. falciparum antimalarial project, cell-based, ATP luminescence (AID 2303;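 active = inhibition above 50%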;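 also: 0% = DMSO wells and 100% = digitonin-killed cells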). The note with it: HepG2 viability, 24-48 h, at 10 µM, stronger effect = higher value.
For assay [3], the target named is L-lactate dehydrogenase (Plasmodium falciparum (isolate CDC / Honduras)) (UniProt Q27743). The experiment in a line: PfLDH activity inhibition – cell lysate, 3D7 strain, counter-screen for P. falciparum growth inhibition project (AID 2304).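 Also: 0% = vehicle and 100% = reference inhibitor.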 The note with it: P. falciparum 3D7 crude extract, LDH APAD/NBT absorbance; at 2 µM; stronger effect = higher value. On the technique in general: The purpose of a counterscreen is to sort out artefacts and off-target activity.

Assay [4] can be described thus: inhibition of 3D7 malaria parasite growth – strain 3D7 (AID 2306).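 Also: 0% = DMSO wells and 100% = chloroquine plus artemisinin control wells.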 The note with it: P. falciparum 3D7 erythrocytic growth, LDH absorbance, 72 h; at 2 µM; stronger effect = higher value.
The target in assay [5] is Calcium-dependent protein kinase 1 (Plasmodium falciparum (isolate 3D7)) (UniProt P62344). The assay is described as follows: PfCDPK1 kinase inhibitors, biochemical, TCAMS library (AID 1159585; cut-off not given, nearly all actives have IC50 up to about 0.98 µM;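 also: inhibitors leave more ATP so luminescence rises with inhibition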). The note with it: recombinant PfCDPK1, Kinase-Glo ATP depletion luminescence. Background: Kinase-Glo reads ATP consumption through a luciferase reaction.
Assay [6] addresses Plasmodium falciparum protein kinase 6 (PK6, PF3D7_1337100) (UniProt Q8IDW1). The assay is described as follows: PfPK6 kinase inhibitors, biochemical, TCAMS library (AID 1159586). The settings on record: recombinant PfPK6, Kinase-Glo ATP depletion luminescence.
Assay [7] concerns the target Protein kinase 7 (PK7), Plasmodium falciparum 3D7 (PF3D7_0213400) (UniProt Q7YTF7). The experiment in a line: inhibition of Plasmodium PK7 catalytic activity – biochemical, TCAMS antimalarial set, Kinase-Glo luminescence (AID 1159587). The note with it: recombinant PfPK7, Kinase-Glo ATP depletion luminescence.
The target in assay [8] is Calcium-dependent protein kinase 4 (Plasmodium falciparum (isolate 3D7)) (UniProt Q8IBS5). The assay is described as follows: PfCDPK4 kinase inhibitors, biochemical, TCAMS library (AID 1159588; cut-off not given, nearly all actives have IC50 up to about 0.91 µM). The note with it: recombinant PfCDPK4, Kinase-Glo ATP depletion luminescence.

Values without a mark were called inactive. For some of these results: Entries with a potency or affinity are not part of this list. Activity calls are given as the source filed them. Unless noted, no rule for the calls is given here.

Calcium-dependent protein kinase 1 (Plasmodium falciparum (isolate 3D7)), sequence (P62344 whole entry, looked up): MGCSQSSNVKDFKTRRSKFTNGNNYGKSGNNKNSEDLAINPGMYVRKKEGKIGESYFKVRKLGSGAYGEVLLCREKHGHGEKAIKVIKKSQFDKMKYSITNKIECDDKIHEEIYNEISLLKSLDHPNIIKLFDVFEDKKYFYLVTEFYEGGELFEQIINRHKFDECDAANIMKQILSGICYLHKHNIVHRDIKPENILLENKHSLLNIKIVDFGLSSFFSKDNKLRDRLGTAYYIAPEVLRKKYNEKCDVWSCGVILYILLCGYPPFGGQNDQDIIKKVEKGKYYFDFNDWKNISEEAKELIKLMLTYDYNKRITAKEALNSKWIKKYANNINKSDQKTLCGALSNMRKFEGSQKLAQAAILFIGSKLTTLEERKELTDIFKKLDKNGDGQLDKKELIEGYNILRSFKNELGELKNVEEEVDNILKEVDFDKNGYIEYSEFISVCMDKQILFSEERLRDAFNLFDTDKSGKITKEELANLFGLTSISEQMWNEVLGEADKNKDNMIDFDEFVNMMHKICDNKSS
Plasmodium falciparum protein kinase 6 (PK6, PF3D7_1337100), sequence (Q8IDW1 1-305): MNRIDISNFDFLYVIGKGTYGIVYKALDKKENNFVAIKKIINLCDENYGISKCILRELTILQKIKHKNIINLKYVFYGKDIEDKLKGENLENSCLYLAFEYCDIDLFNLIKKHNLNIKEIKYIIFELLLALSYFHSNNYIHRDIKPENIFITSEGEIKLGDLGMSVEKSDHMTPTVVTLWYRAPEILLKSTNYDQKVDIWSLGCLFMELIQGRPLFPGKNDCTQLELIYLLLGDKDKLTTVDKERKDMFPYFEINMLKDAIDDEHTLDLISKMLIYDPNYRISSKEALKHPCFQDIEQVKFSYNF
Protein kinase 7 (PK7), Plasmodium falciparum 3D7 (PF3D7_0213400), sequence (Q7YTF7 1-343): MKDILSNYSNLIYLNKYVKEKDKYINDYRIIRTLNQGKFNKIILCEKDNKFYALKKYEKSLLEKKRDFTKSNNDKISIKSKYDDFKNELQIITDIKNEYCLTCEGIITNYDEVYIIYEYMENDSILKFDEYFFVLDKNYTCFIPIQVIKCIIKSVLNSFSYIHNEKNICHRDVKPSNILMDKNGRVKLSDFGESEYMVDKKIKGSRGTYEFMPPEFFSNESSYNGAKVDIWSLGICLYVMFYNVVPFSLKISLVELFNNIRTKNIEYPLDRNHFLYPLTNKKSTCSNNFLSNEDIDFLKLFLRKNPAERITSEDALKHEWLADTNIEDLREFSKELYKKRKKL
Calcium-dependent protein kinase 4 (Plasmodium falciparum (isolate 3D7)), sequence (Q8IBS5 whole entry, looked up): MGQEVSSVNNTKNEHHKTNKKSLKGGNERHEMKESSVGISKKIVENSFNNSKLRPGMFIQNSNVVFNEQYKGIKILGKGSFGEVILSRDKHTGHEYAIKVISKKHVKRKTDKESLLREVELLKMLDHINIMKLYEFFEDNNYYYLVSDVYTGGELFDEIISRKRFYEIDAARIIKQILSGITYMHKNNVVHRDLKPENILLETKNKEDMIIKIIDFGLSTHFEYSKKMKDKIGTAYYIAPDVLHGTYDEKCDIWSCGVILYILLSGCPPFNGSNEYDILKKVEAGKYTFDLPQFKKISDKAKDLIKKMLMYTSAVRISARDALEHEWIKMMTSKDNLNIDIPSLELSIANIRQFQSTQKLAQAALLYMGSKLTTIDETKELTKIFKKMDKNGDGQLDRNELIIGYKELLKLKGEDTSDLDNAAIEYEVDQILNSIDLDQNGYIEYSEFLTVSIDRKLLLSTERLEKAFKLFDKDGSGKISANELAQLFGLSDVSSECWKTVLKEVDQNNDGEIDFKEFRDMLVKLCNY
L-lactate dehydrogenase (Plasmodium falciparum (isolate CDC / Honduras)), sequence (Q27743 whole entry, looked up): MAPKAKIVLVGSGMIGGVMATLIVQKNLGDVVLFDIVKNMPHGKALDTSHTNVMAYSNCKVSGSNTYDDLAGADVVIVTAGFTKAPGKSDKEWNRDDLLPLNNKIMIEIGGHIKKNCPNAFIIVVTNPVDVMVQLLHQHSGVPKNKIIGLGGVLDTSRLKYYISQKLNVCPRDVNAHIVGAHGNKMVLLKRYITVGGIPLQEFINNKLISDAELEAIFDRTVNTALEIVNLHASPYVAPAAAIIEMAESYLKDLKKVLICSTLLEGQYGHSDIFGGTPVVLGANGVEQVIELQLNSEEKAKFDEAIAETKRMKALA

For the compound `COc1ccc(CN2CCC(CNCc3cccc(-c4ccccc4)c3)CC2)cc1`, the growth inhibition in assay [1] was 92% (active); in assay [4], 100% (active). The inhibition (usually the relative decrease from the control value, in per cent) in assay [2] is 96% (active); in assay [3], 2%. Further, the result in assay [5], in assay [6], in assay [7] and in assay [8] was inactive.
In the case of `CCCN1CCN(CCCNC(=O)c2cc3c(-c4ccc(Cl)cc4)nn(C)c3s2)CC1`, the growth inhibition in assay [1] is 20%; in assay [4], 88% (active). The inhibition is 46% in assay [2] and -3% in assay [3]. The outcome in assay [5], in assay [6], in assay [7] and in assay [8] was inactive.
Take `CCN(CC)CCNC(=O)c1ccc(NC(=O)c2oc3c(Cl)cccc3c2C)cc1`: the growth inhibition in assay [1] was 68% (active); in assay [4], 98% (active). Also, the results for the inhibition in assay [2] and in assay [3] were 24% and 5%, respectively. Moreover, the outcome in assay [5], in assay [6], in assay [7] and in assay [8] was inactive.
Consider `COc1ccc2cc(C(c3nnnn3CC3CCCO3)N3CCc4ccccc43)c(=O)[nH]c2c1` (stereo not given), for which the growth inhibition was 3% in assay [1] and 94% (active) in assay [4]. The inhibition in assay [2] was -3%; in assay [3], -1%. Moreover, the outcome in assay [5], in assay [6], in assay [7] and in assay [8] was inactive.
For the compound `O=C(NCCCCN1CCN(c2ccc3c(c2)CCC3)CC1)c1ccc(NC(=O)c2ccc(Cl)cc2)cc1`, the growth inhibition in assay [1] is 35%; in assay [4], 98% (active). The inhibition in assay [2] was 38%; in assay [3], 2%. Also, the result in assay [5], in assay [6], in assay [7] and in assay [8] was inactive.
Regarding `Cc1sc(C)c(C(F)(F)F)c1CNCCCNc1cc(=O)c2ccccc2[nH]1`, the growth inhibition in assay [1] was 43%; in assay [4], 96% (active). The inhibition in assay [2] is -3%; in assay [3], -1%. Also, the result in assay [5], in assay [6], in assay [7] and in assay [8] was inactive.
As to `CC(CN1CCN(C)CC1)C(=O)Nc1cccc(-c2ccc(-c3nc4ccccc4[nH]3)cc2)c1` (stereo not given), the growth inhibition in assay [1] is 38%; in assay [4] it was 95% (active). Also, the inhibition in assay [2] was 2%; in assay [3] it was -1%. The outcome in assay [5], in assay [6], in assay [7] and in assay [8] was inactive.
For `Oc1cc2c(cc1CN1CCN(Cc3ccccc3F)CC1)CCC2`, the growth inhibition in assay [1] was 94% (active); in assay [4] it was 98% (active). The inhibition in assay [2] is 2%; in assay [3], -3%. For the same compound, the outcome in assay [5], in assay [6], in assay [7] and in assay [8] was inactive.
In the case of `COc1ccc(CNCc2ccccc2)cc1-c1ccc(S(=O)(=O)NCCN2CCCC2)s1`, the growth inhibition in assay [1] was 62% (active); in assay [4], 101% (active). The values for the inhibition in assay [2] and in assay [3] were 32% and 0%, respectively. For the same compound, the outcome in assay [5], in assay [6], in assay [7] and in assay [8] was inactive.
Turning to `O=C(Nc1cccc(-c2cccc(-c3nc4ccccc4[nH]3)c2)c1)c1ccncc1`, the growth inhibition was 38% in assay [1] and 99% (active) in assay [4]. In addition, the inhibition in assay [2] is 27%; in assay [3], -4%. For the same compound, the outcome in assay [5], in assay [6], in assay [7] and in assay [8] was inactive.
In the case of `COc1ccc2nccc(N(C)CC3(O)CCC(NCc4cc5c(cn4)OCCO5)CC3)c2n1` (stereo not given), the growth inhibition is 14% in assay [1] and 99% (active) in assay [4]. Besides, the inhibition in assay [2] is 1%; in assay [3] it was -2%. The result in assay [5], in assay [6], in assay [7] and in assay [8] was inactive.
For the compound `Nc1ccc(-c2ccc3ccnc(N)c3c2)cc1`, the values for the growth inhibition in assay [1] and in assay [4] were 68% (active) and 102% (active), respectively. Also, the inhibition in assay [2] was 38%; in assay [3], -1%. Further, the outcome in assay [5], in assay [6], in assay [7] and in assay [8] was inactive.
On to `CCC[C@@H]([C@@H](CC1CCCCC1)C(=O)N[C@H](C(=O)Nc1nccs1)[C@H](C)O)N(O)C=O`, for which the growth inhibition in assay [1] was 75% (active); in assay [4] it was 99% (active). Also, the inhibition was -4% in assay [2] and -5% in assay [3]. For the same compound, the outcome in assay [5], in assay [6], in assay [7] and in assay [8] was inactive.
In the case of `COc1ccc2c(NN=Cc3cccc(Cl)c3)ccnc2c1`, the growth inhibition is 94% (active) in assay [1] and 101% (active) in assay [4]. The inhibition in assay [2] is 32%; in assay [3], -3%. For the same compound, the outcome in assay [5], in assay [6], in assay [7] and in assay [8] was inactive.
As for `O=c1ccc2ccc(F)c3c2n1CC3CN1CCC(NCc2cccc(-c3ccccc3F)c2)CC1` (stereo not given), the growth inhibition in assay [1] is 6%; in assay [4] it was 100% (active). For the same compound, the values for the inhibition in assay [2] and in assay [3] were 29% and -1%, respectively. Also, the result in assay [5], in assay [6], in assay [7] and in assay [8] was inactive.
`CCOC(=O)c1c(C)n(-c2ccccc2)c2ccc(O)cc12`: the growth inhibition in assay [1] was 87% (active); in assay [4], 101% (active). For the same compound, the inhibition was -7% in assay [2] and -4% in assay [3]. Further, the outcome in assay [5], in assay [6], in assay [7] and in assay [8] was inactive.
As to `O=C(Nc1ccc(C(F)(F)F)cc1)NC1CCN(CCCCCNC(=O)[C@@H]2C[C@H]2c2ccc(Cl)c(Cl)c2)CC1`, the growth inhibition in assay [1] is 45%; in assay [4], 101% (active). In addition, the inhibition in assay [2] is 41%; in assay [3], -7%. Besides, the outcome in assay [5], in assay [6], in assay [7] and in assay [8] was inactive.
As for `CCN1CCC(N(Cc2ccc(-c3ccc(C(F)(F)F)cc3)o2)C(=O)Cn2c(CCc3cccc(F)c3F)nc(=O)c3ccccc32)CC1`, the growth inhibition in assay [1] was 88% (active); in assay [4] it was 91% (active). Moreover, the inhibition in assay [2] is 45%; in assay [3] it was -1%. For the same compound, the result in assay [5], in assay [6], in assay [7] and in assay [8] was inactive.
As for `Cc1cccc(CN2CCCC3(CCN(Cc4ccccc4O)C3)C2)c1` (stereo not given), the growth inhibition in assay [1] was 76% (active); in assay [4] it was 99% (active). For the same compound, the inhibition in assay [2] was 14%; in assay [3], -3%. The result in assay [5], in assay [6], in assay [7] and in assay [8] was inactive.
With `CC(C)CN1C(=O)c2ccccc2C(C(=O)Nc2cccc(C#N)c2)C1c1cccs1` (stereo not given), the results for the growth inhibition in assay [1] and in assay [4] were 100% (active) and 101% (active), respectively. In addition, the results for the inhibition in assay [2] and in assay [3] were 11% and -4%, respectively. The result in assay [5], in assay [6], in assay [7] and in assay [8] was inactive.

For the origin of these results see PubChem BioAssay.
